Pol eta inh-1: inhibitors of human DNA polymerase eta; Q9Y253; recombinant Pol eta, fluorescent DNA replication assay; Potency, µM (highest dose often 114 µM), usual class: inhibitors; 390,000 compounds, 1.2% hits
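Fluorescent replication assay: 50 nM final substrate added after a 15 min room-temperature compound preincubation with 10 nM enzyme. Signal taken at 0 min and again at 10 min.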
Pol kappa inh-1: DNA polymerase kappa (human) inhibition. Q9UBT6. purified Pol kappa, fluorescent DNA synthesis assay, 10 min. Potency, µM (series often up to 107 µM), hits mostly inhibitors. 400,000 compounds, 0.53% hits. AID 588579
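Inhibition of 10 nM Pol kappa is measured by a fluorescent read-out at 0 and 10 min following addition of 50 nM substrate (final), with a 15-min room-temperature compound preincubation.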
Pol beta inh-1: inhibitors of human DNA polymerase beta; Potency, µM (titrated, usually from 114 µM), hits mostly inhibitors; 340,000 compounds, 1.3% hits; AID 485314; Pol beta primer extension/strand displacement, fluorescence kinetic
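Kinetic readout of DNA synthesis with strand displacement by Pol beta. Compound and 10 nM enzyme sit 15 min at room temperature; 50 nM substrate starts the reaction, read immediately and at 10 min.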
L3MBTL1 inh-1: L3MBTL1 (human) inhibition; Q9Y468; AlphaScreen L3MBTL1–H3K9me1 peptide binding; Potency, µM (series often up to 57.1 µM), hits mostly inhibitors; 230,000 compounds, 0.66% hits; AID 485360; also: nearly all actives have a fitted effect of over 60% in size
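First, the protein-peptide complex forms for 30 min at room temperature (L3MBTL1 50 nM, biotinylated H3K9me1 peptide 75 nM). Next, compounds are pin-transferred and incubated 30 min. Finally, AlphaScreen beads are added and read after 30 min.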
Pol iota inh: inhibitors of human DNA polymerase iota. Pol iota fluorescent replication assay, 10 min. Potency, µM (doses to about 115 µM), most hits filed as inhibitors. 390,000 compounds, 1% hits
Target sequence (Q9UNA4 whole entry, looked up): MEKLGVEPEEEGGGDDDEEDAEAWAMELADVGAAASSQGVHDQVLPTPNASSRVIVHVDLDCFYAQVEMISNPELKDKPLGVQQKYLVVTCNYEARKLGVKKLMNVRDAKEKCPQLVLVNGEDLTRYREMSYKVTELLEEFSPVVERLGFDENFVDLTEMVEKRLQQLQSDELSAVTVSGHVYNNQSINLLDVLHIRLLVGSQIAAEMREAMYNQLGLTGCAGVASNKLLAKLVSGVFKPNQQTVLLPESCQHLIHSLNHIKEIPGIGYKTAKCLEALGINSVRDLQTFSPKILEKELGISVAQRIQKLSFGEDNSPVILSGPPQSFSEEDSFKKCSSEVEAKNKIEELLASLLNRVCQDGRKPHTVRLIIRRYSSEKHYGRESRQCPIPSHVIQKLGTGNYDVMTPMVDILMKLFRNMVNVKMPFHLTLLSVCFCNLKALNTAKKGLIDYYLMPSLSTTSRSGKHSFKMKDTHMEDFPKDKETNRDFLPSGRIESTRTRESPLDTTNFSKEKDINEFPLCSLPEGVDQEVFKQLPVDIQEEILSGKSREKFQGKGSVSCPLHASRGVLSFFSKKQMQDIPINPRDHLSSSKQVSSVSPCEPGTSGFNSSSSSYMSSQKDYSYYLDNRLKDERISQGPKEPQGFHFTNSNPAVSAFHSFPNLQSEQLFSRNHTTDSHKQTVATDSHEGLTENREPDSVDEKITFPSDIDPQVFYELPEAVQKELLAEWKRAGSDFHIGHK
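Fluorescent replication assay read twice, at 0 min and 10 min after adding 50 nM (final) substrate. Enzyme (10 nM) and compounds were first incubated 15 min at room temperature; enzyme-free buffer wells were negative controls.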
Pol beta inh-2: Human Pol beta inhibitor hit validation; shares compounds with Pol beta inh-1; AID 540280; 250 compounds, 87% hits; Pol beta primer extension/strand displacement, fluorescence kinetic; Potency, µM, most hits filed as inhibitors; calls by dose curve
Klenow counter: counter-screen for DNA polymerase beta inhibitors: Klenow fragment inhibition. shares compounds with Pol beta inh-1. Klenow exo- polymerase counter-screen, fluorescent DNA substrate. activity change, negative = inhibition, % at 57.1 µM. 250 tested, under 10 active. AID 540300
HIV RT inh: counter-screen for DNA polymerase beta inhibitors: HIV-1 RT inhibition | shares compounds with Pol beta inh-1 | HIV-1 RT polymerase activity, counter-screen | activity % (negative = inhibition, positive = activation), % at 57.1 µM | 250 tested, under 10 active | AID 540301
POLB inh gel: validation of human DNA polymerase beta inhibitors; shares compounds with Pol beta inh-1; radiolabeled primer extension gel assay, phosphorimager; inhibition, % at 10 µM; 110 compounds, 91% hits; AID 540325;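 active = inhibition at 10 µM of 30% or more; inconclusive = no clear call, values can overlap the other calls; inactive = inhibition at 10 µM under 30%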
L3MBTL1 inh-2: L3MBTL1 binding inhibition validated; shares compounds with L3MBTL1 inh-1; 500 compounds, 91% hits; L3MBTL1 methyl-lysine binding inhibition, biochemical qHTS; Potency, µM, actives largely listed as inhibitors; also: nearly all actives have a fitted effect of over 70% in size
L3MBTL1 ctr: interferes with AlphaScreen signal in L3MBTL1 counterscreen; AlphaScreen counterscreen, signal inhibition; shares compounds with L3MBTL1 inh-1; 500 tested, under 10 active; Potency, µM (series often up to 57.1 µM), hits mostly inhibitors
PGK validate: validation of Trypanosoma brucei phosphoglycerate kinase inhibitors | Potency, µM (highest dose often 57.5 µM), usual class: inhibitors | TbPGK coupled GAPDH assay, Kinase-Glo luminescence | 500 compounds, 79% hits | shares compounds with Pol kappa inh-1; also: nearly all actives have a fitted effect of over 65% in size
Pol iota confirm: Inhibitors of human DNA polymerase iota, confirmation | AID 720496 | Pol iota primer extension, TAMRA/BHQ fluorescence | shares compounds with Pol kappa inh-1 | Potency, µM, most hits filed as inhibitors | 1,500 compounds, 77% hits
Pol kappa inh-2: confirmation of human DNA polymerase kappa inhibitors | purified Pol-kappa, fluorescent strand-displacement substrate | shares compounds with Pol eta inh-1 | AID 720501 | 920 compounds, 76% hits | Potency, µM, actives largely listed as inhibitors
Pol eta inh-2: Pol eta (human) inhibition, cherry-pick confirmation | AID 720502 | Pol eta primer extension, TAMRA/BHQ fluorescence, 10 min | 2,600 compounds, 64% hits | Potency, µM, most hits filed as inhibitors | shares compounds with Pol eta inh-1
Numbers stand for hits; [ ] = dose if it differs, or a comment. A selection: hits, their analogues and other compounds. The true share with any hit is near 2.4%. Unless noted, calls follow the shape of the dose curve; as a rule, active = well fitted curve in the direction sought with a large enough effect; inconclusive = small, poorly fitted or top-dose-only effect, or another doubt; inactive = no such curve, though single readings can be large; an effect the other way counts as inactive or inconclusive.

Results for CCNc1ncc2nc(-c3ccc(F)cc3)c(=O)n(-c3ccc(OC)cc3)c2n1 ?
Pol kappa inh-1: inactive

What do the screens show for `O=C(O)c1cc2cc(S(=O)(=O)O)ccc2cc1O`?
Pol eta inh-1: inactive; Pol kappa inh-1: inactive; Pol iota inh: inactive

How did Cc1oc(-c2ccc(F)cc2)cc1-c1nn2c(-c3ccoc3C)nnc2s1 do in these assays?
Pol eta inh-1: 7.9µM; Pol kappa inh-1: 28µM; Pol beta inh-1: 3.5µM; L3MBTL1 inh-1: 18µM; Pol iota inh: 7.9µM; Pol beta inh-2: inconclusive; Klenow counter: inactive; HIV RT inh: inactive; L3MBTL1 inh-2: 6; L3MBTL1 ctr: inactive; Pol iota confirm: inconclusive; Pol eta inh-2: 76

How did CCn1c(SCC(=O)c2ccc(O)c(O)c2)nnc1-c1ccccc1OC do in these assays?
Pol eta inh-1: 1.4µM; Pol kappa inh-1: 20µM; Pol beta inh-1: 10µM; L3MBTL1 inh-1: inconclusive; Pol iota inh: 10µM; Pol beta inh-2: 8.9; Klenow counter: inactive; HIV RT inh: inconclusive; PGK validate: 7.3µM; Pol iota confirm: inconclusive; Pol kappa inh-2: 17; Pol eta inh-2: 30

What do the screens show for `Cc1cc(=O)oc2cc(OCc3ccc(C(=O)OCC(=O)NC4CCS(=O)(=O)C4)cc3)ccc12` (configuration not stated)?
Pol eta inh-1: 22µM; Pol kappa inh-1: 79µM; Pol beta inh-1: 3.5µM; L3MBTL1 inh-1: inactive; Pol iota inh: 20µM; Pol beta inh-2: 25; Klenow counter: inactive; HIV RT inh: inactive; POLB inh gel: 75; Pol iota confirm: 38; Pol eta inh-2: 27

What do the screens show for `Cc1c2cnn(CC(=O)Nc3c(F)c(F)cc(F)c3F)c(=O)c2c(C)n1Cc1ccccc1F`?
Pol eta inh-1: 40µM; Pol kappa inh-1: 45µM; Pol beta inh-1: 6.3µM; Pol iota inh: 18µM; Pol beta inh-2: 6.3; Klenow counter: inactive; HIV RT inh: inactive; Pol iota confirm: 30; Pol eta inh-2: 60

How did COc1ccccc1/C=c1\sc2nc(-c3ccco3)nn2c1=O do in these assays?
Pol eta inh-1: 8.9µM; Pol kappa inh-1: 32µM; Pol beta inh-1: 10µM; L3MBTL1 inh-1: 13µM; Pol iota inh: 18µM; Pol beta inh-2: 28; Klenow counter: inactive; HIV RT inh: inactive; POLB inh gel: 95; L3MBTL1 inh-2: 12; L3MBTL1 ctr: inactive; Pol iota confirm: 42; Pol eta inh-2: 19

Results for COC(=O)c1c(NC(=O)COC(=O)c2ccc(NC(=O)CC#N)cc2)sc2c1CCCCC2 ?
Pol eta inh-1: 28.2µM; Pol kappa inh-1: 50.1µM; Pol beta inh-1: 8.91µM; L3MBTL1 inh-1: inconclusive; Pol iota inh: 14.1µM; Pol beta inh-2: 6.31; Klenow counter: inactive; HIV RT inh: inactive; Pol iota confirm: 23.8; Pol kappa inh-2: 16.8; Pol eta inh-2: 30.1

What do the screens show for `CSc1nc(SCC(=O)O)c2sc3nc(-c4ccccc4)c4c(c3c2n1)CCC4`?
Pol eta inh-1: inconclusive; Pol kappa inh-1: inconclusive; Pol beta inh-1: 2.51µM; L3MBTL1 inh-1: inactive; Pol iota inh: inconclusive; Pol beta inh-2: 3.98; Klenow counter: inconclusive; HIV RT inh: inactive; Pol iota confirm: 15; Pol eta inh-2: 67.5

Results for Nc1cccc(Nc2ccccc2)c1 ?
Pol eta inh-1: inactive; Pol kappa inh-1: inactive; Pol beta inh-1: inactive; L3MBTL1 inh-1: inactive; Pol iota inh: inactive

What do the screens show for `CCCCNC(=O)NS(=O)(=O)c1ccc(C(=O)O)cc1`?
Pol kappa inh-1: inactive

How did CCCCC/C=C\C/C=C\C/C=C\C=C\[C@@H](O)CCCC(=O)O do in these assays?
Pol kappa inh-1: inactive[19.4 µM]

How did Cc1ccc(NC(=O)C2CCCN2S(=O)(=O)c2ccc3nc(-c4ccccc4)[nH]c3c2)cc1C (configuration not stated) do in these assays?
Pol eta inh-1: inactive; Pol kappa inh-1: inactive; Pol beta inh-1: inactive; Pol iota inh: inconclusive

What do the screens show for `COc1cc(C(=S)N2CCN(c3ccccc3Cl)CC2)cc(O)c1O`?
Pol eta inh-1: 20µM; Pol kappa inh-1: 70.8µM; Pol beta inh-1: 10µM; L3MBTL1 inh-1: inconclusive; Pol iota inh: inconclusive; Pol beta inh-2: 2.51; Klenow counter: inactive; HIV RT inh: inactive; Pol eta inh-2: 75.7

What do the screens show for `O=C(COC(=O)c1ccc(S(=O)(=O)NCc2ccco2)cc1)Nc1ccc(Cl)cn1`?
Pol eta inh-1: 20µM; Pol kappa inh-1: 79.4µM; Pol beta inh-1: 15.8µM; L3MBTL1 inh-1: inconclusive; Pol iota inh: 22.4µM; Pol beta inh-2: 22.4; Klenow counter: inactive; HIV RT inh: inactive; POLB inh gel: 99.8; Pol eta inh-2: 75.7

How did CCOC(=O)c1c(NC(=O)Cc2coc3cc(C)cc(C)c23)sc2c1CCC2 do in these assays?
Pol eta inh-1: inactive; Pol kappa inh-1: inactive; Pol beta inh-1: inactive; Pol iota inh: inactive

High-throughput results: PubChem BioAssay, National Center for Advancing Translational Sciences (NCATS)
